The supplement of paper PMC6555819

Experiments:
Experiment in all cases: PBM binding z-score (relative to random genomic background probes); higher = stronger binding; sequences stand for … in GC…GCGATTGACAGCGTAGAATGAAGG
[1] = test system: RARb homodimer (NR concentration 270 nM)
How it was run: (§1)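 Random background probes are the reference for binding z-scores. These scores derive from regression-normalized fluorescence on custom Agilent 4×180K protein-binding microarrays incubated 1 h with ligand-free nuclear receptor dimers. Binding was detected with antibodies against each partner (one per run).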

[2] = test system: RARg:RXRa (NR concentration 270 nM, RXRa partner concentration 90 nM)
How it was run: as §1

[3] = test system: RARg homodimer (NR concentration 270 nM)
How it was run: as §1

[4] = test system: RXRa DBDmut IVT, anti-RXR (DBD mutation: RXRa K156A/R161A, NR concentration 90 nM)
How it was run: as §1

[5] = test system: RXRa homodimer (NR concentration 180 nM)
How it was run: as §1

[6] = test system: THRa:RXRa (NR concentration 90 nM, RXRa partner concentration 90 nM)
How it was run: as §1

[7] = test system: THRa homodimer (NR concentration 90 nM)
How it was run: as §1

[8] = test system: VDR homodimer (NR concentration 270 nM)
How it was run: as §1

| Sequence | PBM binding z-score [1] | PBM binding z-score [2] | PBM binding z-score [3] | PBM binding z-score [4] | PBM binding z-score [5] | PBM binding z-score [6] | PBM binding z-score [7] | PBM binding z-score [8] |
| --- | --- | --- | --- | --- | --- | --- | --- | --- |
| GCTGCTAGGTCAACTGATGGTCAGCGAAAGCTCG | 3.66 | 5.35 | 5.22 | 1.57 | 3.2 | 2.98 | 0.857 | 0.0996 |
| CGTACGAGGGCATGAGTTGATAGCAAATGCCGAT | 0.825 | 1.38 | 1.57 | 2.36 | 1.03 | 1.37 | -0.172 | 1.67 |
| TAGCCTAGGTCATGGGCGAGTATACCACGCGAAC | 2.97 | 4.08 | 4.15 | 0.379 | 3.57 | 3.11 | 1.11 | 0.339 |
| AGAATGAGGTTACCAAAGATTAGGGAAACGCTTG | 0.628 | 1.99 | 1.59 | 0.929 | 2.53 | 2.69 | 0.581 | 0.29 |
| GCTAGCAGGCCATTTTGGTCACTCAATGACGGGC | 0.0226 | -0.296 | 0.212 | -0.337 | -0.426 | -0.234 | -0.974 | -0.748 |
| CCTAGCAGGCCAGTGTCACTCAAGCATTTCGCTT | 0.0425 | -0.0888 | -0.171 | 0.13 | -0.38 | -0.213 | -0.656 | -0.509 |
| CGTCAAGGTTCAACTAAGGTAACGTAAAGCACGC | 2.36 | 3.57 | 2.98 | 4.42 | 3.53 | 5.38 | 1.72 | 3.36 |
| CGAACGAGGGGATGAGTTGATAGCAAATGCCGAT | -0.429 | -0.0531 | 0.201 | 0.534 | 0.0402 | -0.246 | -0.206 | 0.579 |
| ATCGAAAGGTCGTGGGGTGAGTATACAGAAAGGC | 3.6 | 5.2 | 4.44 | 2.07 | 6.17 | 3.62 | 2.02 | 2.16 |
| GCTGCTAGGTCAACGGATGGTCAGCTAAAGCTCG | 3.51 | 4.98 | 5.24 | 1.17 | 2.82 | 2.51 | 0.887 | 0.0371 |
| CGGCCAAGGTCAGCAGGTCAGTGAAAGCGACGTG | 5.01 | 6.21 | 6.95 | 2.22 | 5.05 | 3.85 | 1.94 | 1.09 |
| CCTATTAGTTGACCCTAAGGGCAACCGAAGCTCG | 3.48 | 4.12 | 2.5 | 0.762 | 5.73 | 4.02 | 3.25 | 1.72 |
| AGAACGAGGGCAATGAGTTGATAGGACGGGTGGC | 1.01 | 1.22 | 1.39 | 2.23 | 0.869 | 0.954 | -0.116 | 3.01 |
| ATCTCAAGGTAAGACTCAGTTCAGTGAAGAACGC | 0.641 | 0.668 | 0.469 | 0.363 | 0.542 | 1.36 | 0.884 | 1.5 |
| GCGAGTGGGGCATCAGCAGGTTACCATAACTTAA | 0.915 | 1.05 | 0.378 | -0.215 | 0.32 | 0.958 | 0.127 | -0.291 |
| CGACCTAGGTCATCCAGGACAGTGAATACATTGA | 3.41 | 4.75 | 4.97 | 2.6 | 3.37 | 4 | 2.18 | 2.5 |
| CCTAGTGGGCCAAAAAGGTCATTGATGCCGATAA | 4.28 | 4.7 | 4.5 | 0.794 | 4.79 | 2.71 | 0.434 | 2.66 |
| CCGACTGGGGCATAAGCTTACCATAAGCCAGCCC | -0.773 | -0.376 | -0.313 | 0.074 | -0.312 | -0.645 | -1.06 | -0.947 |
| TCATATAGGTAAATGCTAGGTGAAAGTCCGATCT | 0.629 | 0.482 | 0.503 | 1.42 | 0.567 | 1.39 | 0.441 | 0.42 |
| CCTACTGTGCCAAAGGTCATTGATTCCAATGCTC | 4.59 | 5.61 | 5.21 | 2.09 | 6.46 | 3.46 | 1.72 | 3.37 |
| CGTCAAAGTTCGAGGTAACGTAACAGAAAGCAGC | 1.46 | 1.92 | 2.31 | 2.39 | 1.64 | 2.1 | 0.898 | 1.2 |
| ACTAGCAGGCCAAGTTTGGGGCACTCAAACAAAG | 0.455 | 0.443 | 0.463 | -0.0962 | -0.356 | 0.348 | -0.409 | -0.166 |
| CCTACTGGGCGAAAGGTCATTGATTCCAATGCTC | 4.3 | 5.19 | 4.82 | 1.01 | 5.76 | 2.95 | 0.374 | 2 |
| CATCCAAGGTCAGCAGGTCAGTGAAAGCGACGTG | 5.04 | 6.2 | 7.09 | 2.7 | 6.07 | 3.89 | 2.76 | 2.18 |
| ACTTACGGGTCAACGAGGTTATAGTACGCGTATA | 3.9 | 5.7 | 5.01 | 2.85 | 6.32 | 4.14 | 1.34 | 4.38 |
| TATACCGGGTCAAAGGCCAGAGTACGAATGTCGA | 3.15 | 4.74 | 4.08 | 1.38 | 5.91 | 3.36 | 0.712 | 1.98 |
| AGAATGAGGGCAATGAGTTGATAGCACGGGTGGC | 1.18 | 1.31 | 1.47 | 2.27 | 0.95 | 1.59 | 0.363 | 3.47 |
| CCGTACGGGTCACTGACAGGTTATAGCATTTGGA | 3.2 | 6.14 | 4.89 | 1.07 | 5.53 | 2.97 | -0.108 | 0.766 |
